We go through 10 compounds from PubChem BioAssay (NCATS).

SMILES strings stand for the structures. Where “and” joins values, the source holds several entries; their conditions need not be identical. Identical values can stand only once. Values without a mark were called inactive. Inconclusive results are not listed. Calls of active or inactive are those of the source. Unless noted, calls follow the shape of the dose curve; as a rule, active = well fitted curve in either direction with a large enough effect (not every such curve was filed as active); inconclusive = small, poorly fitted or top-dose-only effect, or another doubt; inactive = flat fitted curve, though single readings scatter. Bounds are passed on as bounds.

A short description of experiment [1]: AP1 Signaling Pathway (AID 357).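 Also: ME-180 reporter cells stimulated with EGF at its EC50 level; % is scaled to controls: 0 for no effect and ±100 for the full control effect.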 Conditions: ME-180 AP-1-bla reporter, EGF-induced, beta-lactamase ratio, 5 h. The method in brief:
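Cells are seeded overnight, exposed to compound titrations and an EC50 level of EGF for 5 hours at 37 °C, then loaded with CCF4 dye for 2.5 hours. Beta-lactamase activity under the AP-1 element is read as a blue/green ratio.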

The nature of experiment [2]: NFAT Signaling Pathway (AID 444).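 Also: carbachol stimulus at about its EC50 of 1 µM final; % is scaled to controls: 0 for no effect and ±100 for the full control effect.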 Conditions: Jurkat NFAT-bla M1, carbachol, beta-lactamase ratio, 5 h. An outline of the steps: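 Jurkat cells with NFAT-driven β-lactamase reporter and co-expressed M1 receptor, stimulated with carbachol (final 1 uM, ~EC50), compound titration, 5 h at 37 °C. CCF4 loaded 1 h at RT; 460/530 nm ratio gave %activity and AC50.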
Experiment [3] can be described thus: Stat Signaling Pathway (AID 446).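 Also: ME-180 cervical cancer cells given 40 pM IL-6 alongside compound; SIE-controlled beta-lactamase reporter measured as 460/530 nm FRET emission ratio; % is scaled to controls: 0 for no effect and ±100 for the full control effect.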 Particulars: ME-180 (cervical carcinoma) SIE beta-lactamase reporter, IL-6 stimulated, 5 h; series mostly up to 17.2 µM. An outline of the steps: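 Overnight-plated ME-180 cells bearing a STAT Inducible Element beta-lactamase reporter; 5 h co-exposure to compound and 40 pM IL-6; values normalized to 300 pM IL-6 and 125 nM JAK inhibitor controls.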

In experiment [4] the target is Cytochrome P450 1A2 (Homo sapiens) (UniProt P05177). Briefly: p450-cyp1a2 (AID 410; calls by dose curve; also: potency is read from the fitted curve at half-maximal effect;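 as to activity change, negative = inhibition: -100% = full effect of reference inhibitor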). Particulars: recombinant CYP1A2, luciferin-ME demethylation, luminescence; series mostly up to 57 µM. The method in brief:
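O-Demethylation of luciferin 6' methyl ether by human CYP1A2 is monitored as luciferase luminescence. Substrate sits at Km (100uM); enzyme is 20nM. Values are scaled to 57 uM furafylline as maximal inhibition.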

In experiment [5] the target is Glucocorticoid receptor (Homo sapiens) (UniProt P04150). Put plainly: GR-GFP Redistribution (AID 450;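 active = compounds whose dose series gives a full or clear partial fitted curve of increased nuclear translocation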; also: potency is read from the fitted curve at half-maximal effect). Particulars: U2OS GR-GFP nuclear translocation, laser cytometry, 2 h.
For experiment [6] the target is unchanged. Briefly: GR-EFC Redistribution (AID 451; calls by dose curve; also: potency is read from the fitted curve at half-maximal effect). Conditions: CHO-K1 GR-EFC translocation, beta-gal luminescence, 2 h. An outline of the steps:
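CHO-K1 cells expressing nuclear EA and GR-ED fragments of b-gal; compounds titrated up to 46 uM final, 2 h at 37 C. GR nuclear translocation read as complemented b-gal luminescence after 1 h RT detection.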

In experiment [7] the target is Mitogen-activated protein kinase 10 (Mus musculus) (UniProt Q61831). Briefly: JNK3 AlphaScreen Assay (AID 530).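 Also: kinase came from lysate of stimulated human HepG2 cells; signal reports phosphorylation of biotinylated GST-cJun 1-79 at Ser73 with 10 µM ATP; % is scaled to controls: 0 for no effect and ±100 for the full control effect.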 Particulars: JNK3 lysate, c-Jun phosphorylation; series mostly up to 57.1 µM. The method in brief: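 Activity was read by AlphaScreen after JNK3-containing HepG2 lysate (cytokine pre-activated) phosphorylated biotinylated GST-cJun with 10 uM ATP at room temperature. Phospho-Ser73 cJun antibody with Protein-A acceptor beads provided detection.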
On the technique in general: Bead proximity is the source of the signal in Alpha formats.

A short description of experiment [8]: Cell Viability - BJ (AID 421; calls by dose curve;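 also: potency is read from the fitted curve at half-maximal effect; cells exposed to compound for 40 hours at 37 °C before readout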). Particulars: BJ fibroblast viability, qHTS. The method in brief:
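Quantitative HTS: ATP depletion in BJ cells after 40 hr compound exposure in complete culture medium, detected with CellTiter-Glo; AC50 from standard Hill fits.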
(In general: qHTS replaces the single test concentration by a dilution series.)

Experiment [9] in a line: Cell Viability - Jurkat (AID 426;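 active = dose-dependent loss of cell ATP signal giving a full or clear fitted curve, ranked by lower potency value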; also: potency is read from the fitted curve at half-maximal effect). Particulars: qHTS. An outline of the steps:
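Cells of the human T-cell leukemia line Jurkat (E6-1) are seeded at 5000 per well, treated with compound across a concentration range for 40 hours at 37 °C, then lysed with CellTiter-Glo; luminescence reports ATP.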

Experiment [10] is described as follows: Cell Viability - Hek293 (AID 427;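 active = compounds whose dose-response curve shows a full or clear partial loss of cell viability, called from curve shape rather than a numeric limit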;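 also: potency is read from the fitted curve at half-maximal effect; cells exposed to compound for 40 hours at 37 °C before reading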). Particulars: qHTS. The method in brief:
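AC50 values derive from Hill-modelled concentration-response of ATP-based luminescence, normalized between DMSO-only and 100 uM tamoxifen controls. Cells were exposed in complete culture medium for 40 hr at 37 °C before detection.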

Experiment [11] can be described thus: Cell Viability - HepG2 (AID 433; calls by dose curve;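 also: potency is read from the fitted curve at half-maximal effect; potency for ATP loss meaning cytotoxicity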). Conditions: qHTS. An outline of the steps:
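HepG2 cells, 1500 per well, treated 40 hr at 37 °C in complete medium; viability from intracellular ATP by CellTiter-Glo luminescence. Normalized to DMSO and 100 uM tamoxifen; AC50 from Hill fit of qHTS concentration-response.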

The nature of experiment [12]: Cell Viability - MRC5 (AID 434; calls by dose curve;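 also: potency is read from the fitted curve at half-maximal effect; potency reflects cytotoxicity seen as loss of intracellular ATP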). Particulars: MRC5 lung fibroblast viability, qHTS. The method in brief: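 ATP luminescence read-out (CellTiter-Glo, 20 min RT) after 40 hr, 37 °C compound exposure of 1500 MRC5 cells/well. Data normalized to DMSO (basal) and 100 uM tamoxifen (100% inhibition); AC50 from standard Hill equation.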
Experiment [13] in a line: Cell Viability - SK-N-SH (AID 435; calls by dose curve;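 also: potency is read from the fitted curve at half-maximal effect; compound exposure lasted 40 h at 37 °C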). Conditions: SK-N-SH neuroblastoma cell viability qHTS. An outline of the steps:
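SK-N-SH neuroblastoma cells (1500/well) treated 40 h at 37 °C in complete medium; viability read as cellular ATP by CellTiter-Glo luminescence. Normalized to DMSO and 100 uM tamoxifen; AC50 from Hill fits of qHTS concentration-response.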

Experiment [14] can be described thus: Cell Viability - N2a (AID 540; active = well fitted curve in the direction sought with a large enough effect; an effect the other way counts as inactive or inconclusive;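 also: plate controls were DMSO alone for no effect and tamoxifen control for full effect; nearly all actives have a fitted effect of over 45% in size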). Conditions: N2a mouse neuroblastoma cell viability; series mostly up to 92.2 µM. An outline of the steps:
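Cytotoxicity was scored as loss of cellular ATP in N2a cells, a mouse neuroblastoma line. Compounds are applied in a qHTS concentration series for 40 hr at 37 °C.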

Experiment [15] in a line: Cell Viability - NIH 3T3 (AID 541; active = well fitted curve in the direction sought with a large enough effect; an effect the other way counts as inactive or inconclusive;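 also: plate controls were DMSO alone for no effect and tamoxifen positive control for full effect; nearly all actives have a fitted effect of over 25% in size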). Particulars: NIH 3T3 cell viability, qHTS; series mostly up to 92.2 µM. The method in brief:
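Cells seeded at 1000/well, rested 5 hr at 37 °C, then dosed and incubated 40 hr at 37 °C. CellTiter-Glo added, 20 min room temperature, luminescence read. AC50 by Hill fit.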

Experiment [16] in a line: Cell Viability - HUV-EC-C (AID 542; active = well fitted curve in the direction sought with a large enough effect; an effect the other way counts as inactive or inconclusive; also: % is scaled to controls: 0 for no effect and ±100 for the full control effect; nearly all actives have a fitted effect of over 35% in size). Particulars: HUV-EC-C endothelial cell viability, qHTS; series mostly up to 92.2 µM. The method in brief:
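Cells were seeded at 1000 per well and incubated 5 hr at 37 °C before compound addition. After 40 hr at 37 °C, CellTiter-Glo reagent was added for 20 min and luminescence read. AC50 values came from Hill-equation modelling.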

Experiment [17] can be described thus: Cell Viability - H-4-II-E (AID 543; active = well fitted curve in the direction sought with a large enough effect; an effect the other way counts as inactive or inconclusive; also: % is scaled to controls: 0 for no effect and ±100 for the full control effect; nearly all actives have a fitted effect of over 35% in size). Conditions: H-4-II-E rat hepatoma viability; series mostly up to 92.2 µM. An outline of the steps: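 Cells seeded at 1500 per well and rested 5 hr; compounds added; 40 hr incubation at 37 °C; CellTiter-Glo added, 20 min at room temperature; luminescence read. Hill-equation fits gave AC50.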
Experiment [18] can be described thus: Cell Viability - SH-SY5Y (AID 544; active = well fitted curve in the direction sought with a large enough effect; an effect the other way counts as inactive or inconclusive;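 also: 0% = DMSO alone and -100% = 100 µM tamoxifen; nearly all actives have a fitted effect of over 55% in size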). Particulars: SH-SY5Y neuroblastoma cell viability; series mostly up to 92.2 µM. An outline of the steps: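 Cells were plated at 1500 per well and allowed 5 hr at 37 °C. Compounds were added across a concentration range and incubated 40 hr at 37 °C. CellTiter-Glo was added for 20 min at room temperature before luminescence reading.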

The nature of experiment [19]: Cell Viability - Renal Proximal Tubule (AID 545; active = well fitted curve in the direction sought with a large enough effect; an effect the other way counts as inactive or inconclusive;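 also: 0% = DMSO only and -100% = 100 µM tamoxifen; nearly all actives have a fitted effect of over 40% in size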). Conditions: renal proximal tubule cells viability, primary cells of rat origin; series mostly up to 91.7 µM. The method in brief: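 Rat renal proximal tubule primary cells, 1000/well, exposed to compounds for 40 hr at 37 °C in complete medium; cellular ATP read by CellTiter-Glo luminescence. AC50 from concentration-response fitted with standard Hill equation.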

Chain of Cytochrome P450 1A2 (Homo sapiens) (P05177 whole entry, looked up): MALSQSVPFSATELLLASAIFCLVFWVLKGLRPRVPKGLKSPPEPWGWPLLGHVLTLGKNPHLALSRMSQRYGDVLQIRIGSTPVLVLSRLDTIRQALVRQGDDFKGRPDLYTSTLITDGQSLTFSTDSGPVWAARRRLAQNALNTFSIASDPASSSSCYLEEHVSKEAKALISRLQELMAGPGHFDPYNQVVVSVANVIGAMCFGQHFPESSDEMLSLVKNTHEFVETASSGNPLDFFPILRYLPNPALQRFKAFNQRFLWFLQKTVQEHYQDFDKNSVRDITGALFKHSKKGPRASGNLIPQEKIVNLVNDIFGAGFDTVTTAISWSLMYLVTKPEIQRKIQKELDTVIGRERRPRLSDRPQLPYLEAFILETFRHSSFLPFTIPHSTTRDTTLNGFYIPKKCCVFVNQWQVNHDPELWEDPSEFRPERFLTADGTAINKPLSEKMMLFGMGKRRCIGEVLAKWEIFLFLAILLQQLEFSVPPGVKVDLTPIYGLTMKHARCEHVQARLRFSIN
Chain of Glucocorticoid receptor (Homo sapiens) (P04150 whole entry, looked up): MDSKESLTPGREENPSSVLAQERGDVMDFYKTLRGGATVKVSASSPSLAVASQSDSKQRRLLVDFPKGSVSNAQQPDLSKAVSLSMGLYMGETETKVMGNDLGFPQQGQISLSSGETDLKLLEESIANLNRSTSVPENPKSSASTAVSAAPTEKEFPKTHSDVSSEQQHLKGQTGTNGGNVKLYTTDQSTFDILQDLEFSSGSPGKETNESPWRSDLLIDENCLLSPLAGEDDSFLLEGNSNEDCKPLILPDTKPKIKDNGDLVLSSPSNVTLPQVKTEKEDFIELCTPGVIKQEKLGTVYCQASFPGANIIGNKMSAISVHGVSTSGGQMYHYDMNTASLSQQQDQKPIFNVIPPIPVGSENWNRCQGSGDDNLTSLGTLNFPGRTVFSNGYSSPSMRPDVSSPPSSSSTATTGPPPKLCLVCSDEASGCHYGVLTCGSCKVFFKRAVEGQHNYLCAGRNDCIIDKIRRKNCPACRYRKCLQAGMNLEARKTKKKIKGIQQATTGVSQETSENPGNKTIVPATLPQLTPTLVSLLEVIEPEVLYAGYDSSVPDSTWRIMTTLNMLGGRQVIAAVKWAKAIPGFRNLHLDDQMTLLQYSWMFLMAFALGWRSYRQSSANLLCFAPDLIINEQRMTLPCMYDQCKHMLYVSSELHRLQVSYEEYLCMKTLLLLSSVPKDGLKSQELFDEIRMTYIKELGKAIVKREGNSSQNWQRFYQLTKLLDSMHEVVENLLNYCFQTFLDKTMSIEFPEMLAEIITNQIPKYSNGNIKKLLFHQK

Take `C[C@]12CCC(=O)C=C1CC[C@@H]1[C@@H]2[C@@H](O)C[C@@]2(C)[C@H]1CC[C@]2(O)C(=O)CO`: the activity change, negative = inhibition in experiment [1] (at 17.2 µM (top of the series)) is -3.8%; in experiment [2] (at 17.2 µM (top of the series)), 18.6%. In addition, in experiment [3], the result was inactive.
Consider `CCN(c1ccccc1)c1cc(NC)[n+](C)c(C)n1`, for which the Potency in experiment [4] was 31.6 µM (active); in [5], above 46 µM; in experiment [6], above 46 µM. Besides, the compound was classed as inactive in [7].
Turning to `CC(C)C[C@H](NC(=O)[C@@H](O)[C@H](N)Cc1ccccc1)C(=O)O`, the Potency entry in [4] was “inactive”. Moreover, the Potency in experiment [5] and in experiment [6] was above 46 µM each time. Besides, in experiment [7], the call was inactive.
On to `CCC(C)(C)C(=O)O[C@H]1C[C@@H](C)C=C2C=C[C@H](C)[C@H](CC[C@@H]3C[C@@H](O)CC(=O)O3)[C@H]21`, for which the Potency in experiment [5] and in experiment [6] was above 46 µM throughout. In addition, the result in [7] was inactive.
With `Cc1cn[nH]c1`, the activity change, negative = inhibition is 13.5% in [1] (at 38 µM (top of the series)) and -5.73% in experiment [2] (at 38 µM (top of the series)). In addition, in experiment [3], the call was inactive. The Potency in [5] and in experiment [6] was above 46 µM throughout.
Consider `O=c1[nH]cnc2[nH]ncc12`, for which the figures for the activity change, negative = inhibition in experiment [1] (at 38 µM (top of the series)) and in [2] (at 38 µM (top of the series)) were 2.34% and 5.26%, respectively. For the same compound, the Potency result in [4], in experiment [15] and in experiment [17] was “inactive” throughout. Also, the Potency in [8], in [9], in experiment [10], in [11], in [12] and in experiment [13] was above 92 µM in each case. Also, the Potency in [5] and in experiment [6] was above 46 µM each time. The call in experiment [3], in experiment [7], in [14], in [16], in experiment [18] and in experiment [19] was inactive.
Regarding `Cc1ccccc1C(OCCN(C)C)c1ccccc1` (centres undefined), the activity change, negative = inhibition in experiment [1] (at 17.2 µM (top of the series)) is 14.6%; in experiment [2] (at 17.2 µM (top of the series)), -85.9% (active). In addition, the call in experiment [3] was inactive. Moreover, in [5], the Potency was above 20.6 µM.
`O=NN(CCCl)C(=O)NCCCl`: the activity change, negative = inhibition in experiment [1] (at 38 µM (top of the series)) was 3.21%; in experiment [2] (at 38 µM (top of the series)), -7.61%. In addition, the Potency in experiment [5] and in experiment [6] was above 46 µM in each case. Further, the result in experiment [7] was inactive.
With `CCOC(=O)N1CCC(=C2c3ccc(Cl)cc3CCc3cccnc32)CC1`, the Potency in [5] was > 46 µM and > 20.6 µM; in [6] it was above 46 µM. Also, the result in [7] was inactive.
On to `Cc1ccc2c(c1)C(=O)[C@@]1(O)CCN(c3ccccc3)C1=N2`, for which the results for the Potency in experiment [4], in experiment [5] and in experiment [6] were 3.98 µM (active), above 46 µM and above 46 µM, respectively. The result in [7] was inactive.
